Screening results (PubChem)
UHRF1 MBD2 ctr = human UHRF1 methylated DNA binding inhibitors. Q96T88. AID 687016. UHRF1 binding to methylated oligo, TR-FRET. actives 0.75% (n = 370,000). inhibition, % at 4.4 µM; in the data active = inhibition above about 21%;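 note: UHRF1 SRA domain binding a hemimethylated CpG hairpin DNA probe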
Target sequence (Q96T88 whole entry, looked up, the tested form may be a part): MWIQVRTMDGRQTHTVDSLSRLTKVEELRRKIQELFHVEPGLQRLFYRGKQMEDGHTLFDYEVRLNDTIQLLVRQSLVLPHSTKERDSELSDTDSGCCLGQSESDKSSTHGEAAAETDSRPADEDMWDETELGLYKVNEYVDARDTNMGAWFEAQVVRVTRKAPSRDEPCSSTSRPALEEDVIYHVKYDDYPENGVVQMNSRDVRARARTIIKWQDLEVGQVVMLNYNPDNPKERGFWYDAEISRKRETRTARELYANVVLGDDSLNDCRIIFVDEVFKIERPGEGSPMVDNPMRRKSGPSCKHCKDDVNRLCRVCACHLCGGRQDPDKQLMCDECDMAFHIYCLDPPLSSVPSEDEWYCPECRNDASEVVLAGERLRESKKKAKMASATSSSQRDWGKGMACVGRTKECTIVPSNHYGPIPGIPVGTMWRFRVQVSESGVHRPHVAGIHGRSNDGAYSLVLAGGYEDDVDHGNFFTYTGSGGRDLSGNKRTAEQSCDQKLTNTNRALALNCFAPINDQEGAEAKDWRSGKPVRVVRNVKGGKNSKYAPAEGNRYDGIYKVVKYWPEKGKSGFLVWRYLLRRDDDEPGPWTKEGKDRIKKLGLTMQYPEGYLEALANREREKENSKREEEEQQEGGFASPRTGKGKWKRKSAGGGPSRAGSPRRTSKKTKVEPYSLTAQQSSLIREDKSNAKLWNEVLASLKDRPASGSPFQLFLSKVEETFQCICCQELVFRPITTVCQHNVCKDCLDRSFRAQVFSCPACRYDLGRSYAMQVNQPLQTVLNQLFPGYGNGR
UBC13 inh = human UBC13 polyubiquitination inhibition. inhibition, % at 20 µM. actives 0.47% (n = 330,000). P61088. UBC13 polyubiquitin chain formation, TR-FRET. AID 485273; in the data active = inhibition above about 45%, passing the limit was not always enough
Neddylation inh = inhibitors of human cullin neddylation | P61081+Q13564 | TR-FRET cullin neddylation, biochemical | calls only at 25 µM | actives 0.58% (n = 360,000); in the data active = inhibition above about 36%
MBD2 inh = blocks human MBD2 binding to methylated DNA; inhibition, % at 4.4 µM; TR-FRET, MBD2 binding to methylated oligonucleotide; actives 0.31% (n = 370,000); in the data active = inhibition above about 13%
Each line names hits and unclear results; the compound was inactive in the other large screens. Shown are actives, neighbours in structure and some others; about 1.8% of the full set was active somewhere.

COc1cc(O)c(CC=C(C)C)c(O)c1C(=O)CCc1ccc(O)cc1	UHRF1 MBD2 ctr 23
COC(=O)c1cc(OC)c(OC)cc1NCC(=O)Nc1ccc(C)cc1	Neddylation inh active
CCOCCCNC(=O)/C(C#N)=C/c1ccc(-c2ccc(S(=O)(=O)N3CCOCC3)cc2)o1	none (no result: UHRF1 MBD2 ctr, MBD2 inh)
Cc1ccc(NC(=O)C2=CC=CN3CCS(=O)(=O)N=C23)cc1	none
CCOc1ccc(/C=C2\SC(=S)N(CC(=O)N(CCO)C(C)(C)C)C2=O)cc1	UHRF1 MBD2 ctr 34.7
COc1ccc(OC)c(/C=C/C(=O)N(C)CC(=O)Nc2ccc(N3CCOCC3)cc2)c1	Neddylation inh active
CCN(CC)C(=O)c1nc[nH]c1C(=O)N(CC)CC	none
O=C(N/N=C/c1ccc[nH]1)c1ccc(COc2cccc3cccnc23)cc1	Neddylation inh active
O=C(c1cccs1)N1CCCC(c2nc3c(nnn3Cc3ccccc3)c(=O)[nH]2)C1 (centres undefined)	none
CC1(C)Cc2c(C#N)c(NCCO)nc(-c3ccco3)c2CO1	Neddylation inh active
CCC[C@@H](OS(N)(=O)=O)[C@@H](Cc1ccccc1)C(=O)OCC	none
Fc1ccc(-n2cc(-c3ccccc3)c3c(=S)nc[nH]c32)cc1	none
COc1cccc(CNC(=O)CSc2nc3c(oc4ccccc43)c(=O)n2CC2CCCO2)c1 (centres undefined)	none
Cn1nc(C(F)(F)F)c(C#N)c1N1CCN(c2ccc(F)cc2)CC1	none
CC(=O)Nc1nnc(CCS(=O)(=O)c2ccc(C)c(C)c2)s1	none
COCCn1nnnc1C(C(C)C)N(Cc1ccccc1)Cc1cc2cc(OC)ccc2[nH]c1=O (centres undefined)	none (not shown: UBC13 inh, Neddylation inh)
CC(=O)O[C@@H]1[C@@H](O)[C@@H](O)[C@H](Oc2c(-c3ccc(O)cc3)oc3c(CC=C(C)C)c(O)cc(O)c3c2=O)O[C@H]1C	UBC13 inh 46 (no result: UHRF1 MBD2 ctr, Neddylation inh, MBD2 inh)
COc1ccc(N(CC(=O)NCc2ccco2)S(=O)(=O)c2ccc(C)cc2)cc1OC	none
COC(=O)c1ccc(OC)c(CSc2nnc(COc3ccccc3)o2)c1	none
COC(=O)C1CN(Cc2cn(Cc3ccccc3)nn2)CCS(=O)(=O)N1Cc1ccccc1 (centres undefined)	UHRF1 MBD2 ctr 28 (no result: UBC13 inh, Neddylation inh)
CC1CCCCC1NCc1cccc([N+](=O)[O-])c1 (centres undefined)	none
COc1cccc(-c2nc(C(N)=O)c3[nH]c(=O)n(-c4cccc(Cl)c4)c3n2)c1OC	UBC13 inh 50
CN(C)CCNc1ncnc2c1sc1nc(N3CCCC3)c3c(c12)CC(C)(C)OC3	UHRF1 MBD2 ctr 23.1
CC(CNC(=O)CCc1nnc(CCC2CCCCC2)o1)c1ccccc1 (centres undefined)	UHRF1 MBD2 ctr 33
COc1cc(CN2CCNC(=O)C2CC(=O)N2CCCCO2)cc(OC)c1 (centres undefined)	none
N#Cc1c(Cl)cccc1N1CCCC1	none
Cc1c(Cl)cccc1NC(=O)NCc1ccc(F)cc1	none
CCOC(=O)c1[nH]c(C)c(C(=O)OCc2c(C)noc2C)c1C	UHRF1 MBD2 ctr 22.2
CCCCN(C(=O)c1cccc(N2C(=O)c3ccccc3C2=O)c1)c1c(N)n(CC(C)C)c(=O)[nH]c1=O	none
NC(=O)[C@@H]1CCCCNc2c(F)cc([N+](=O)[O-])cc2C(=O)N[C@@H](CCCN=C(N)N)C(=O)NCC(=O)N1	none
COc1ccccc1OCC(=O)Nc1cc(S(=O)(=O)N2CCCCC2)ccc1N1CCCCC1	UHRF1 MBD2 ctr 27.2
COCCNC(=S)Nc1ccc(S(=O)(=O)Nc2cnc3ccccc3n2)cc1	UHRF1 MBD2 ctr 36.6
O=S1(=O)N=C(N(CCO)/N=C/c2ccc(Cl)cc2)c2ccccc21	Neddylation inh active
CC(C(=O)Nc1ccc(C(=O)O)c(O)c1)N1C(=O)/C(=C\c2ccco2)SC1=S (centres undefined)	none (no result: UHRF1 MBD2 ctr, MBD2 inh)
COC1C=CC(CNC(=O)c2cc3c(=O)n4cccc(C)c4nc3n2C)(OC)O1 (centres undefined)	UHRF1 MBD2 ctr 68.7 (not shown: Neddylation inh)
CCc1cc(-c2nnn(CCC3COCCO3)c2CC)cc(CC)c1-c1cn(Cc2ccc3ccccc3c2)nn1 (centres undefined)	UHRF1 MBD2 ctr 65.4 (no result: UBC13 inh)
CC(/C=N/NC(=O)Cc1cccn1C)=C\c1ccco1	UHRF1 MBD2 ctr 21.1
CCOC(=O)N1CCN(C(=O)CN(c2ccc(C)cc2)S(=O)(=O)c2c(C)noc2C)CC1	none
O=C(CCCCC(=O)NCc1cccs1)NCc1cccs1	UHRF1 MBD2 ctr 23
CCCS(=O)(=O)N1CCCC(C(=O)NCCN(CC)CC)C1 (centres undefined)	none
CC1CC(C)CN(C(=O)c2cc3cc(Br)cc(Br)c3o2)C1 (centres undefined)	UHRF1 MBD2 ctr 47.2
O=C(CSc1nnnn1C1CCCC1)N1CCCc2ccccc21	UHRF1 MBD2 ctr 29
O=C(CNC(=O)c1ccc(Cl)cc1)OCc1nc2ccccc2s1	UHRF1 MBD2 ctr 25
NC(=O)C1CCN(C(=O)c2ccc3nc(-c4ccccc4)c(-c4ccccc4)nc3c2)CC1	Neddylation inh active
COc1ccc(/C=N/OCC(=O)N=Nc2c(O)[nH]c3ccc(Br)cc23)cc1	UHRF1 MBD2 ctr 21
COc1ccccc1CNC(=O)C(C)n1nc(C)c2c(C)n(-c3ccccc3)nc2c1=O (centres undefined)	none
COc1ccc([N+](=O)[O-])cc1NC(=O)C(C)N1CCCC1 (centres undefined)	UHRF1 MBD2 ctr 49
CCOc1ccc(-n2cc(-c3ccccc3)c3c(SC(C)C(=O)OC)ncnc32)cc1 (centres undefined)	UHRF1 MBD2 ctr 22
COc1ccccc1NC(=O)N1CCN(c2ccc3nncn3n2)CC1	UHRF1 MBD2 ctr 24.0
Cc1ccc(NS(=O)(=O)c2cccc(C(=O)N/N=C/c3c(C)nn(-c4ccccc4)c3N3CCCC3)c2)c(C)c1	none (not shown: Neddylation inh)
COc1ccc(-c2nc3nc(C)c(Cc4ccccc4)c(=O)n3[nH]2)cc1	Neddylation inh active
COc1ccc(-c2ccc(SCC(=O)Nc3nccs3)nn2)cc1OC	UHRF1 MBD2 ctr 21
CC(C)CC(=O)NC(=S)NNC(=O)c1ccc([N+](=O)[O-])cc1	none
COc1ccc(OC)c(/C=C/C(=O)OCC(=O)NC2CCCCCCC2)c1	Neddylation inh active
Cc1ccc(C2CC(=O)N3CN(c4ccc(Br)cc4)CSC3=C2C#N)o1 (centres undefined)	UHRF1 MBD2 ctr 41
C(=C\c1nnc2c3ccccc3ncn12)/c1ccccc1	none (no result: UBC13 inh)
CCc1ccccc1S(=O)(=O)Cc1ccc(C(=O)NCC2CCCO2)o1 (centres undefined)	none
O=C(N/N=C/c1ccc(-c2ccccc2C(=O)O)o1)c1cccs1	UHRF1 MBD2 ctr 23
CC1(C)C2CCC1(C)C(NC(=O)/C=C/c1ccccc1)C2 (centres undefined)	UHRF1 MBD2 ctr 25.4
CCCc1nc2ccc(C)cn2c1Cc1ccccc1C(F)(F)F	UHRF1 MBD2 ctr 24.3 (no result: UBC13 inh)
COc1ccccc1N(CC(=O)NCc1ccco1)S(=O)(=O)c1ccc(C)cc1	UHRF1 MBD2 ctr 28.9
COC(=O)c1cn(C(=O)c2ccccc2Cl)c2ccccc12	UHRF1 MBD2 ctr 25
Cc1cc(=O)n2c(nc3ccccc32)[nH]1	none (not shown: Neddylation inh)
O=c1c2ccccc2nnn1CSc1ccc2c(c1)OCCO2	none
CCc1ccc(NC(=O)c2cccc(NC3=NC4CS(=O)(=O)CC4S3)c2)cc1 (centres undefined)	UHRF1 MBD2 ctr 27
CCc1ccc(N2CCN(S(=O)(=O)CC34CCC(CC3=O)C4(C)C)CC2)cc1 (centres undefined)	none
COc1ccc(C(=O)n2cc(C(=O)c3cc(C)ccc3O)cn2)cc1OC	Neddylation inh active
